Results published in PubChem BioAssay (NCATS).
Records with an inconclusive call do not appear. A call without a number means that no potency is given here. Activity calls are given as the source filed them. Unless noted, calls follow the shape of the dose curve; as a rule, active = well fitted curve in the direction sought with a large enough effect; inconclusive = small, poorly fitted or top-dose-only effect, or another doubt; inactive = no such curve, though single readings can be large; an effect the other way counts as inactive or inconclusive. Where a SMILES comes first, the peptide text is derived from it.

Tests used:
[1] = system: Zika virus NS2B-NS3 protease; test: Primary screen GU AMC qHTS for Zika virus inhibitors (AID 1347154); also: nearly all actives have a fitted effect of over 70% in size
In short: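 Fluorogenic AMC-substrate cleavage by noncovalent NS2B-NS3 protease complex (25 nM, pH 8.0 Tris buffer with Tween 20) followed for 15 minutes at room temperature (~20% conversion). Percent inhibition from ex340/em450 signal change, fitted by 4-parameter Hill equation.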

[2] = Primary qHTS for small molecule stabilizers of the endoplasmic reticulum resident proteome: Secreted ER Calcium Modulated Protein (SERCaMP) assay (AID 1508630); also: potency is read from the fitted curve at half-maximal effect
In short: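 GLuc-SERCaMP-expressing SH-SY5Y cells, pretreated 16 h with compound, are challenged with thapsigargin to empty ER calcium stores; after 4 h, coelenterazine is added directly to the medium and luminescence is imaged.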

[3] = AP1 Signaling Pathway (AID 357; active = well fitted curve in either direction with a large enough effect, not every such curve was filed as active;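 also: ME-180 reporter cells stimulated with EGF at its EC50 level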)
In short: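 First, ME-180 AP-1-bla cells were cultured overnight at 37 °C in low-serum Opti-MEM. Next, titrated compounds with EC50 EGF were incubated 5 hours. Finally, CCF4 was added for 2.5 hours and the 460/530 nm ratio recorded.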

[4] = biological target: Cytochrome P450 1A2 (Homo sapiens) (UniProt P05177); test: p450-cyp1a2 (AID 410; calls by dose curve; also: potency is read from the fitted curve at half-maximal effect)
In short: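 20nM CYP1A2 with 100uM Luciferin-ME (at Km) in 100mM KPO4; compound preincubated 10 min, NADPH regeneration added, 60 min at room temperature. Luciferin quantified by luminescence after detection reagent; normalized to 57 uM furafylline.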

[5] = NFAT Signaling Pathway (AID 444; active = well fitted curve in either direction with a large enough effect, not every such curve was filed as active;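 also: carbachol stimulus at about its EC50 of 1 µM final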); details: Jurkat NFAT-bla M1, carbachol, beta-lactamase ratio, 5 h; at 38 µM (top of the series)
In short: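 Read-out: CCF4 FRET ratio (460 nm/530 nm) after 1 h RT dye loading, used for %activity and AC50 from titration series. Cells: Jurkat NFAT-β-lactamase/M1 line, treated with compound plus 1 uM carbachol for 5 h, 37 °C.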

[6] = Stat Signaling Pathway (AID 446; active = well fitted curve in either direction with a large enough effect, not every such curve was filed as active;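 also: ME-180 cervical cancer cells given 40 pM IL-6 alongside compound; SIE-controlled beta-lactamase reporter measured as 460/530 nm FRET emission ratio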)
In short: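 IL-6/STAT signaling read in ME-180 cells via an SIE beta-lactamase reporter. Stimulus was 40 pM IL-6 (its AC50) for 5 hrs, so both activation and inhibition register.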

[7] = biological target: Glucocorticoid receptor (Homo sapiens) (UniProt P04150); test: GR-GFP Redistribution (AID 450;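 active = compounds whose dose series gives a full or clear partial fitted curve of increased nuclear translocation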; also: potency is read from the fitted curve at half-maximal effect); details: U2OS GR-GFP nuclear translocation, laser cytometry, 2 h
[8] = biological target: Glucocorticoid receptor (Homo sapiens) (UniProt P04150); test: GR-EFC Redistribution (AID 451; calls by dose curve; also: potency is read from the fitted curve at half-maximal effect); details: CHO-K1 GR-EFC translocation, beta-gal luminescence, 2 h
In short: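 Translocation of GR-ED fusion to nuclear EA restores b-gal, read by luminescence after 1 h room-temperature detection. Engineered CHO-K1 biosensor cells, 1,000/well, exposed 2 h at 37 C to titrations up to 46 uM final.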

[9] = biological target: Mitogen-activated protein kinase 10 (Mus musculus) (UniProt Q61831); test: JNK3 AlphaScreen Assay (AID 530; active = well fitted curve in either direction with a large enough effect, not every such curve was filed as active;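 also: kinase came from lysate of stimulated human HepG2 cells; signal reports phosphorylation of biotinylated GST-cJun 1-79 at Ser73 with 10 µM ATP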)
In short: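 Compound titrations were preincubated 15 minutes at room temperature with substrate, antibody and pre-activated JNK3-containing HepG2 lysate. Reactions were started with 10 uM ATP and stopped with EDTA-containing bead buffer for AlphaScreen detection.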

[10] = biological target: 3',5'-cyclic-AMP phosphodiesterase 4B (Homo sapiens) (UniProt Q07343); test: qHTS Assay for Inhibitors of PDE-IV (AID 607; active = well fitted activation curve with a large enough effect in the main read-out, with a control signal flat, not every such curve was filed as active)
In short: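 Live HEK293 cells with a modified cyclic nucleotide-gated (CNG) channel report intracellular cAMP via membrane-potential dye fluorescence (ex 535/em 590 nm). Endogenous PDE-IV was targeted. Compounds were tested at up to 22.9 uM final; RO 20-1724 100 uM served as control.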

[11] = biological target: Guanine nucleotide-binding protein G(i) subunit alpha-1 (Homo sapiens) (UniProt P63096); test: qHTS Assay for Inhibitors of RGS12 GoLoco Motif Activity (Green Fluorophore) (AID 879);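 also: negative values mean loss of peptide binding seen as reduced polarization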
In short: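 Fluorescence polarization assay: 50 nM Gαi1 with 10 nM FITC-labeled RGS12 GoLoco peptide in 10 mM Tris pH 7.5, 150 mM NaCl, 0.1 mM GDP, 0.05% NP40, 10 min at room temperature with compound.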

[12] = biological target: Pyruvate kinase (Leishmania mexicana) (UniProt Q27686); test: qHTS Validation Assay for Inhibitors of Leishmania Mexicana Pyruvate Kinase (AID 945)
In short: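 Compounds are tested as eight-point concentration series. Reactions contain 0.2 nM LmPYK E451W, 0.5 mM PEP, 0.1 mM ADP, 7 mM MgCl2 and 50 mM KCl at pH 7.2, run 1 h at room temperature, then read by PKLight luminescence.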

[13] = biological target: Pyruvate kinase PKM (Homo sapiens) (UniProt P14618); test: qHTS Assay for Activators of Human Muscle Pyruvate Kinase (AID 954; active = well fitted curve in the direction sought with a large enough effect, not every such curve was filed as active)
In short: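 Enzyme was run at intermediate activity so both inhibitors and activators could be detected. ATP formed from ADP and PEP by 0.1 nM human PKM2 during a 1 h room-temperature incubation was quantified by coupled luciferase luminescence.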

[14] = biological target: Alpha-galactosidase (Coffea arabica) (UniProt Q42656); test: Counterscreen for Glucocerebrosidase Inhibitors: qHTS Assay for Coffee Bean alpha-Galactosidase at pH 4.5 (AID 957)
In short: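 Coffee bean enzyme (2 nM) with 80 uM 4-methylumbelliferyl alpha-D-galactopyranoside in 50 mM citric acid, 0.005% Tween-20, pH 4.5, 20 min at room temperature; compounds 0.7 nM–77 uM. Stopped at pH 10, fluorescence 365/440 nm; AC50 from Hill fits.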

[15] = biological target: Alpha-galactosidase A (Homo sapiens) (UniProt P06280); test: Counterscreen for Glucocerebrosidase Inhibitors: qHTS Assay for Human alpha-Galactosidase at pH 4.5 (AID 992)
In short: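 Read-out is 4-methylumbelliferone fluorescence (365 nm excitation, 440 nm emission) after a pH 10 NaOH/glycine stop. Reactions held 2 nM enzyme and 80 uM substrate at pH 4.5 for 20 min at room temperature.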

[16] = biological target: alpha-glucosidase (Oryza sativa, rice) (UniProt Q653V4); test: Counterscreen for Glucocerebrosidase Inhibitors: qHTS Assay for Rice alpha-Glucosidase at pH 5.0 (AID 997)
In short: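 Rice alpha-glucosidase (4 nM final) with 400 uM 4-methylumbelliferyl-alpha-D-glucopyranoside in citrate buffer pH 5.0, 20 min at room temperature, stopped at pH 10; fluorescence 365/440 nm, compounds 0.7 nM–77 uM, AC50 from Hill fits.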

[17] = biological target: Alpha-galactosidase (Coffea arabica) (UniProt Q42656); test: Counterscreen for Glucocerebrosidase Inhibitors: qHTS Assay for Coffee Bean alpha-Galactosidase at pH 5.9 (AID 998)
In short: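 Compounds were titrated from 0.7 nM to 77 uM against green coffee bean alpha-galactosidase (2 nM) using 80 uM fluorogenic 4-methylumbelliferyl substrate. After 20 min at room temperature, reactions were stopped at pH 10 and read by fluorescence.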

[18] = qHTS Assay for Lipid Storage Modulators (AID 1519; calls by dose curve); details: Drosophila S3 cells, BODIPY lipid droplet/cell ratio, laser cytometry, cells loaded with oleic acid; for activity change, negative = inhibition: at 57.5 µM (top of the series)
In short: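 Cells seeded at 5,000 per well were treated with compounds over a concentration series and loaded with oleic acid (400 uM, as added). Lipid droplet fluorescence (488 nm excitation, 500-530 nm channel) was read by laser-scanning cytometry and normalized to 20 uM Triacsin C.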

[19] = biological target: DNA dC->dU-editing enzyme APOBEC-3G (Homo sapiens) (UniProt Q9HC16); test: qHTS for inhibitors of Vif-A3G interactions: Validation (AID 588379)
In short: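 HeLa cells stably expressing Vif and A3G-eYFP, 700 cells/well, incubated overnight at 37 deg C, then exposed to compound overnight at 37 deg C. Inhibition of Vif-mediated degradation read as increased yellow fluorescence (Ex 488/Em 500-530) by laser-scanning cytometry.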

[20] = biological target: Ubiquitin carboxyl-terminal hydrolase 1 (Homo sapiens) (UniProt O94782); test: Inhibitors of USP1/UAF1: Pilot qHTS (AID 504865);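 also: rhodamine fluorescence freed from ubiquitin-rhodamine substrate followed over time; top concentration of the series differs between compounds; nearly all actives have a fitted effect of over 35% in size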
In short: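 Deubiquitinase activity followed as kinetic rhodamine fluorescence release from 150 nM Ub-Rho. 1 nM USP1/UAF1 with compound, after 15 min room-temperature preincubation, in HEPES pH 7.8 buffer containing TCEP, EDTA, BSA and Tween-20.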

[21] = measured here: cell count channel max response
[22] = measured here: lipid channel max response

Sequence of Alpha-galactosidase (Coffea arabica) (Q42656 whole entry, looked up): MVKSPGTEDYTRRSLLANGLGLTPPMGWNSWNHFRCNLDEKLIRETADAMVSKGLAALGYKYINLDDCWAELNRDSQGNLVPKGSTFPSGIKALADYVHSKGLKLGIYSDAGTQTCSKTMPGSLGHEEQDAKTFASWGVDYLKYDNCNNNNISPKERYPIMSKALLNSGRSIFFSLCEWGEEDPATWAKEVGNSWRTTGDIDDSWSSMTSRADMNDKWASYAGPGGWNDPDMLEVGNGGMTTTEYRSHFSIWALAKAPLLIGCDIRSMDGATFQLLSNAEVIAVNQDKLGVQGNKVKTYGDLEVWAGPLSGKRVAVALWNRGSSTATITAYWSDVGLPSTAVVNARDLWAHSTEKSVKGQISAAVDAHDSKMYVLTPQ
Sequence of Pyruvate kinase (Leishmania mexicana) (Q27686 2-499 E452W): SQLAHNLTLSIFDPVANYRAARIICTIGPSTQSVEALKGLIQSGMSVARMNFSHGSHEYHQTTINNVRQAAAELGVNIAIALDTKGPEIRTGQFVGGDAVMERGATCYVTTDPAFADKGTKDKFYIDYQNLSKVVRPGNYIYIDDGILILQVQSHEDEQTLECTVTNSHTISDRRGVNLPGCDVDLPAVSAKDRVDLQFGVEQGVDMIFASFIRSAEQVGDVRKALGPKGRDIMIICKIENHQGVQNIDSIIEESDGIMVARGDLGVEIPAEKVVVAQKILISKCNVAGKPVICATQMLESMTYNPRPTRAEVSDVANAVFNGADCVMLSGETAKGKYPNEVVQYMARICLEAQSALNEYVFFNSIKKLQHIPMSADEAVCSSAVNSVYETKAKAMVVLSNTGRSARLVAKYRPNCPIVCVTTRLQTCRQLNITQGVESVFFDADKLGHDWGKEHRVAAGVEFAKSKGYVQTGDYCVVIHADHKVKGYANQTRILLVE
Sequence of Glucocorticoid receptor (Homo sapiens) (P04150 whole entry, looked up, the tested form may be a part): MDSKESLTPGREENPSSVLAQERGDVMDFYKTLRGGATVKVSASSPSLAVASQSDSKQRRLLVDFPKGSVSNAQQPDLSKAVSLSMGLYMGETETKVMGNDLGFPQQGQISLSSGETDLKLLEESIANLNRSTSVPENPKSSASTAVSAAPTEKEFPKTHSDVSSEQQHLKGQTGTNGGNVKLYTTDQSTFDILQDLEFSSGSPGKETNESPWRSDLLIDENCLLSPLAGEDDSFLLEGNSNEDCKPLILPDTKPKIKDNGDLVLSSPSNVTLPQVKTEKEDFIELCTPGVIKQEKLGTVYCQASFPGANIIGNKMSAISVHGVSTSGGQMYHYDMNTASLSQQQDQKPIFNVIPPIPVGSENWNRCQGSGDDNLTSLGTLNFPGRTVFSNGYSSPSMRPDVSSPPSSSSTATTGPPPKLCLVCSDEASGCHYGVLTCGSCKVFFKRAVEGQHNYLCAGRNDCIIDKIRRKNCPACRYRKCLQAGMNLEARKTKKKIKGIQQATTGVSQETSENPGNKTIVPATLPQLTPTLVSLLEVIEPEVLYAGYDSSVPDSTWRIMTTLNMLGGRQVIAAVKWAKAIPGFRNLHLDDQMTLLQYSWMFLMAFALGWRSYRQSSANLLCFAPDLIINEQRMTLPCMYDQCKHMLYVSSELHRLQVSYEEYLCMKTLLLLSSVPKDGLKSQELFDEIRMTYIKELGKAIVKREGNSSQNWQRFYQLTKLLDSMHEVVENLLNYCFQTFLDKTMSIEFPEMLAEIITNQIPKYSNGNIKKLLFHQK
Sequence of Cytochrome P450 1A2 (Homo sapiens) (P05177 whole entry, looked up): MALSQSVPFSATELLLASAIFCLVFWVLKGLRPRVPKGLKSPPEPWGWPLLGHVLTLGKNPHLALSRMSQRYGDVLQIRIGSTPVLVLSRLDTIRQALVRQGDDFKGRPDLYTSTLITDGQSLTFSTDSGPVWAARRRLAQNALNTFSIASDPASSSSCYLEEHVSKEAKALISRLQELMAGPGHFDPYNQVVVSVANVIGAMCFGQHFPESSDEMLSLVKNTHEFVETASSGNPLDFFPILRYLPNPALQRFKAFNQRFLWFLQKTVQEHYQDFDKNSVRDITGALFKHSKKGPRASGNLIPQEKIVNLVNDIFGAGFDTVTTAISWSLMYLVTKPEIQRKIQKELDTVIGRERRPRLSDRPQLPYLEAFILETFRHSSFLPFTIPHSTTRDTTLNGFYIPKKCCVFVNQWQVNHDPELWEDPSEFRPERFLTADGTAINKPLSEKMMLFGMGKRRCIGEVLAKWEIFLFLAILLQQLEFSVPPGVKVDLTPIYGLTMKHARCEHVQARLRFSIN
Sequence of 3',5'-cyclic-AMP phosphodiesterase 4B (Homo sapiens) (Q07343 whole entry, looked up): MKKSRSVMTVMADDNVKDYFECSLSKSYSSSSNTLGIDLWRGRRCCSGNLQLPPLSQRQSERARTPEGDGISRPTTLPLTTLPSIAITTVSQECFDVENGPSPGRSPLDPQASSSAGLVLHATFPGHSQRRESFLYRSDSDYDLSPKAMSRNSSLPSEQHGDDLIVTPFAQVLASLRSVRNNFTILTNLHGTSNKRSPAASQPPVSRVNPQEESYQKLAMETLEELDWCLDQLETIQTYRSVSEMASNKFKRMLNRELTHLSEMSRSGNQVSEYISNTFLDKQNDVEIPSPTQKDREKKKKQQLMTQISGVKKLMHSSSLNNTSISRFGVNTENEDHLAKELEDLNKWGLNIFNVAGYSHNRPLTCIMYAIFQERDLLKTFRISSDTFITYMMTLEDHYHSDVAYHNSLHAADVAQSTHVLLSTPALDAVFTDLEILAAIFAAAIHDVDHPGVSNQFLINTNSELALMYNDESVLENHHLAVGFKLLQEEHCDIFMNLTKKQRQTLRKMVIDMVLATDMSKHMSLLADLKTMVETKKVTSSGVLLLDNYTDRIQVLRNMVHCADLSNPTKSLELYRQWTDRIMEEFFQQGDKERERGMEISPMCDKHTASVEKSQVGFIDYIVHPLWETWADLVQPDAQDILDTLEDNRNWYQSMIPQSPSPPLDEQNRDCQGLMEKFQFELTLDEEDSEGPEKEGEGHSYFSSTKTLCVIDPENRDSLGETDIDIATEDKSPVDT
Sequence of DNA dC->dU-editing enzyme APOBEC-3G (Homo sapiens) (Q9HC16 whole entry, looked up): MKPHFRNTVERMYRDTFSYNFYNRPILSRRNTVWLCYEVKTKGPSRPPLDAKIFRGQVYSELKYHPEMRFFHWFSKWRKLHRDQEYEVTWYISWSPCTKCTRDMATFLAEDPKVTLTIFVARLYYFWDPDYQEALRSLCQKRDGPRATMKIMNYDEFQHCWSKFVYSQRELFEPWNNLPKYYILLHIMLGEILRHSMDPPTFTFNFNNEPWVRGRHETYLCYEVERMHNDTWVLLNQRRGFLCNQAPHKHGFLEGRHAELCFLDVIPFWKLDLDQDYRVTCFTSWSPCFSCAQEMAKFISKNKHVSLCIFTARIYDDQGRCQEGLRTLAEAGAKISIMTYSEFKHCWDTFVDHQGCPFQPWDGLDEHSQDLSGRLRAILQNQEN
Sequence of Pyruvate kinase PKM (Homo sapiens) (P14618 whole entry, looked up): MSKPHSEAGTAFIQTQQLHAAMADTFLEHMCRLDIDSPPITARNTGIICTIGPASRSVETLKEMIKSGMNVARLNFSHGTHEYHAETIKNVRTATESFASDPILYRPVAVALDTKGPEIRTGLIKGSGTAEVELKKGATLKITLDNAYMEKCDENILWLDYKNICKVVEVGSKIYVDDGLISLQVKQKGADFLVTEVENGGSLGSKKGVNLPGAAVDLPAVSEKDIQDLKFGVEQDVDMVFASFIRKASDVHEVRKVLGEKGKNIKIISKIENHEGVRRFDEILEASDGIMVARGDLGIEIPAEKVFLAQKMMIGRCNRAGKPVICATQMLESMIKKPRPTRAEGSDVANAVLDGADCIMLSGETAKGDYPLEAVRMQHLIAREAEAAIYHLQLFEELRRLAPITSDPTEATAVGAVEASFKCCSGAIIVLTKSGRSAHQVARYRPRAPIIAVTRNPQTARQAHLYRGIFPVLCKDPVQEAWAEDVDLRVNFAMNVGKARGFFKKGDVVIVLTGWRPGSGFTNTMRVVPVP
Sequence of Guanine nucleotide-binding protein G(i) subunit alpha-1 (Homo sapiens) (P63096 whole entry, looked up): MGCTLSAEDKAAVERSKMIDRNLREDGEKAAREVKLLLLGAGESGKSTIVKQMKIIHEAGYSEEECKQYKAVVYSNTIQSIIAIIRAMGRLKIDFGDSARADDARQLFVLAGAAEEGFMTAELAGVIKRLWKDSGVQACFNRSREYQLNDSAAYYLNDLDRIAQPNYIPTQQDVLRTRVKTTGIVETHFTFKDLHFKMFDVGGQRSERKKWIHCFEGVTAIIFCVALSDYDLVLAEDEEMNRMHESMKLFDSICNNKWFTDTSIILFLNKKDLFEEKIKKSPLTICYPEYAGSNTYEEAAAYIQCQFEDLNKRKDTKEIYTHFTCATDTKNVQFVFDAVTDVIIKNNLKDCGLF
Sequence of Alpha-galactosidase A (Homo sapiens) (P06280 whole entry, looked up): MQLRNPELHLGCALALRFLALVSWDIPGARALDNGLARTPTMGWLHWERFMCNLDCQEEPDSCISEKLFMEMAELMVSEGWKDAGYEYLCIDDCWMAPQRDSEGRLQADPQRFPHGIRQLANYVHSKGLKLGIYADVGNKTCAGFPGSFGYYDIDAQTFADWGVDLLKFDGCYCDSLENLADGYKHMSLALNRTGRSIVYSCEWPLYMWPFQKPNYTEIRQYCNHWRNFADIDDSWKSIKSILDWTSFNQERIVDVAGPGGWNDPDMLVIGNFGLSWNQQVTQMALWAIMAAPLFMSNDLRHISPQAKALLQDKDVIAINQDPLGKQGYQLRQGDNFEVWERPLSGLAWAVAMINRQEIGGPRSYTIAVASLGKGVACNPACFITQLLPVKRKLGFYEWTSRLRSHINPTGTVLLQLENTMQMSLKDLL

In the case of `CCCCC/C=C\C/C=C\C/C=C\CCCCCCC(=O)NCCO`, the activity change, negative = inhibition [1] is reported as 14.4% [at 6.83 µM] (inactive) and the activity change, negative = inhibition [2] is reported as -18.9% [at 3.88 µM] (inactive).
For `CC(C)C[C@H](NC(=O)[C@H](Cc1ccccc1)NC(=O)CNC(=O)[C@@H](NC(=O)[C@@H](N)Cc1ccc(O)cc1)[C@H](C)O)C(=O)N[C@H](C(=O)O)[C@H](C)O`, the activity change, negative = inhibition [1] was 4.9% [at 6.83 µM] (inactive) and the activity change, negative = inhibition [2] was -27.9% [at 3.88 µM] (inactive).
In the case of `CN(CC(=O)N[C@H](CO)Cc1ccccc1)C(=O)[C@H](CCS(C)=O)NC(=O)[C@@H](N)Cc1ccc(O)cc1` (stereo not given in full) (HELM PEPTIDE1{Y.[CS(=O)CC[C@H](N[*:1])C(=O)[*:2]].[Sar].[OC[C@H](Cc1ccccc1)N[*:1]]}$$$$V2.0), the activity change, negative = inhibition [1] is reported as 16.9% [at 6.83 µM] (inactive) and the activity change, negative = inhibition [2] is reported as -13.2% [at 3.88 µM] (inactive).
In the case of `N[C@H](CP(=O)(O)O)C(=O)O`, the outcome [3] is reported as “inactive”, the Potency [4] is reported as “inactive” and the activity change, negative = inhibition [5] is reported as 5.18% (inactive). The outcome [6] was “inactive”, the Potency [7] was > 46 µM (inactive) and the Potency [8] was > 46 µM (inactive). For the same molecule, the outcome [9] was “inactive”, the Potency [10] was “inactive” and the outcome [11] was “inactive”. For the same molecule, the outcome [12] was “inactive”, the outcome [13] was “inactive” and the outcome [14] was “inactive”. The outcome [15] was “inactive”, the outcome [16] was “inactive” and the outcome [17] was “inactive”. The activity change, negative = inhibition [18] was -5.82% (inactive), the max response [18, 21] was 12.7% and the max response [18, 22] was 11.5%. For the same molecule, the Potency [19] was “inactive”, the Potency [1] was “inactive” and the Potency [2] was “inactive”.
For `COc1ccc(-n2nc(C(F)(F)F)cc2-c2ccc(Cl)cc2)cc1`, the outcome [3] was “inactive”, the Potency [4] was 0.501 µM (active) and the activity change, negative = inhibition [5] was -91.5% (active). The outcome [6] was “inactive”, the Potency [7] was > 46 µM (inactive) and the Potency [8] was > 46 µM (inactive). For the same molecule, the outcome [11] was “inactive”, the outcome [12] was “inactive” and the outcome [13] was “inactive”. For the same molecule, the outcome [14] was “inactive”, the outcome [15] was “inactive” and the outcome [16] was “inactive”. The outcome [17] was “inactive”, the activity change, negative = inhibition [18] was -0.483% (inactive) and the max response [18, 21] was -38.3%. For the same molecule, the max response [18, 22] was -37.8%, the Potency [1] was “inactive” and the Potency [2] was “inactive”.
In the case of `Cc1[nH]c2ccc(Cl)cc2c1C1=CCNCC1`, the Potency [1] is reported as “inactive” and the Potency [2] is reported as 35.5 µM (active).
In the case of `CCCCCCCCCCCCCCCCOC[C@@H](O)COP(=O)([O-])OCC[N+](C)(C)C`, the activity change, negative = inhibition [1] is reported as 3.47% [at 6.83 µM] (inactive) and the activity change, negative = inhibition [2] is reported as 13.1% [at 3.88 µM] (inactive).
With `O=C(O)C1CN(CP(=O)(O)O)CCN1` (stereo not given) the Potency [1] was “inactive” and the Potency [2] was “inactive”.
For `CC(C)[C@H](NC(=O)[C@H](CCC(=O)O)NC(=O)[C@H](Cc1ccccc1)NC(=O)[C@H](C)NC(=O)[C@@H](N)Cc1ccc(O)cc1)C(=O)N[C@H](C(=O)NCC(N)=O)C(C)C`, the activity change, negative = inhibition [1] was 2.64% [at 6.83 µM] (inactive) and the activity change, negative = inhibition [2] was -11.9% [at 3.88 µM] (inactive).
With `N#CC(C#N)=Cc1ccc([N+](=O)[O-])c(O)c1` the Potency [4] was 31.6 µM (active), the outcome [6] was “inactive” and the Potency [7] was > 46 µM (inactive). The Potency [8] was > 46 µM (inactive), the outcome [9] was “inactive” and the Potency [10] was “inactive”. The outcome [11] was “inactive”, the outcome [12] was “inactive” and the outcome [13] was “inactive”. The outcome [14] was “inactive”, the outcome [15] was “inactive” and the outcome [16] was “inactive”. For the same molecule, the outcome [17] was “inactive”, the Potency [1] was “inactive” and the Potency [2] was “inactive”.
In the case of `CC(C)(O)[C@@H]1[C@H]2OC(=O)[C@@H]1[C@]1(O)C[C@H]3O[C@]34C(=O)O[C@H]2[C@@]14C` (tested in a mixture with another compound), the Potency [7] is reported as > 46 µM (inactive), the Potency [8] is reported as > 46 µM (inactive) and the activity change, negative = inhibition [18] is reported as -0.708% (inactive). For the same molecule, the max response [18, 21] was -8.87%, the max response [18, 22] was -11.1% and the Potency [20] was “inactive”. The Potency [19] was “inactive”, the Potency [1] was “inactive” and the Potency [2] was “inactive”.
With `CC[C@]1(C2=NCCN2)Cc2ccccc2O1` the outcome [3] was “inactive”, the Potency [4] was “inactive” and the activity change, negative = inhibition [5] was -18.1% (inactive). The outcome [9] was “inactive”, the Potency [10] was “inactive” and the outcome [11] was “inactive”. The outcome [12] was “inactive”, the outcome [13] was “inactive” and the outcome [14] was “inactive”. The outcome [15] was “inactive”, the outcome [16] was “inactive” and the outcome [17] was “inactive”. For the same molecule, the activity change, negative = inhibition [18] was 2.09% (inactive), the max response [18, 21] was 4.62% and the max response [18, 22] was 7.07%. The Potency [19] was “inactive”, the Potency [1] was “inactive” and the Potency [2] was “inactive”.
